Experimental data: the supplement of paper PMC10849652
Of roughly 8,800 targets only a part is listed; those with a hit were picked by preference. About 0.5% of all pairs of compound and target were hits. Unmarked numbers belong to inactive results.

Assays:
Assay in all cases: log2 fold change, soluble protein after heating vs DMSO (PISA); higher = thermal stabilisation; K562 lysate, 10 uM; active = over 0.2 and 3.5 SD of the protein, either way, in both replicates (recomputed)
[1] = compound: NCC(=O)Nc1ccc(-n2nc(C(F)(F)F)cc2-c2ccc3c(ccc4ccccc43)c2)cc1
Method in brief: (§1)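 Soluble protein was defined as the supernatant remaining after 21,000xg for 90 min, following pooling of heated aliquots and adjustment to 0.5% NP-40 at 4°C. Before that, crude K562 extract at 1 mg/mL protein in PBS pH 7.4 with 1 mM MgCl2 was treated with 10 μM compound for 30 min and heated for 3 min across 48°C-58°C. Quantification used TMTpro 16plex LC-MS/MS with channel sums equalised, and values are log-two fold changes in thermal stability relative to solvent controls from duplicates.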

vorinostat = compound: O=C(CCCCCCC(=O)Nc1ccccc1)NO [vorinostat]
Method in brief: as §1

silmitasertib = compound: O=C(O)c1ccc2c(c1)nc(Nc1cccc(Cl)c1)c1ccncc12 [silmitasertib]
Method in brief: as §1

[2] = compound: O=C1NC(=O)C(c2cnc3ccccn23)=C1c1cn2c3c(cc(F)cc13)CN(C(=O)N1CCCCC1)CC2
Method in brief: as §1

entospletinib = compound: c1cn2cc(-c3ccc4cn[nH]c4c3)nc(Nc3ccc(N4CCOCC4)cc3)c2n1 [entospletinib]
Method in brief: as §1

Sequence of UniProt O43861 (O43861 whole entry, looked up): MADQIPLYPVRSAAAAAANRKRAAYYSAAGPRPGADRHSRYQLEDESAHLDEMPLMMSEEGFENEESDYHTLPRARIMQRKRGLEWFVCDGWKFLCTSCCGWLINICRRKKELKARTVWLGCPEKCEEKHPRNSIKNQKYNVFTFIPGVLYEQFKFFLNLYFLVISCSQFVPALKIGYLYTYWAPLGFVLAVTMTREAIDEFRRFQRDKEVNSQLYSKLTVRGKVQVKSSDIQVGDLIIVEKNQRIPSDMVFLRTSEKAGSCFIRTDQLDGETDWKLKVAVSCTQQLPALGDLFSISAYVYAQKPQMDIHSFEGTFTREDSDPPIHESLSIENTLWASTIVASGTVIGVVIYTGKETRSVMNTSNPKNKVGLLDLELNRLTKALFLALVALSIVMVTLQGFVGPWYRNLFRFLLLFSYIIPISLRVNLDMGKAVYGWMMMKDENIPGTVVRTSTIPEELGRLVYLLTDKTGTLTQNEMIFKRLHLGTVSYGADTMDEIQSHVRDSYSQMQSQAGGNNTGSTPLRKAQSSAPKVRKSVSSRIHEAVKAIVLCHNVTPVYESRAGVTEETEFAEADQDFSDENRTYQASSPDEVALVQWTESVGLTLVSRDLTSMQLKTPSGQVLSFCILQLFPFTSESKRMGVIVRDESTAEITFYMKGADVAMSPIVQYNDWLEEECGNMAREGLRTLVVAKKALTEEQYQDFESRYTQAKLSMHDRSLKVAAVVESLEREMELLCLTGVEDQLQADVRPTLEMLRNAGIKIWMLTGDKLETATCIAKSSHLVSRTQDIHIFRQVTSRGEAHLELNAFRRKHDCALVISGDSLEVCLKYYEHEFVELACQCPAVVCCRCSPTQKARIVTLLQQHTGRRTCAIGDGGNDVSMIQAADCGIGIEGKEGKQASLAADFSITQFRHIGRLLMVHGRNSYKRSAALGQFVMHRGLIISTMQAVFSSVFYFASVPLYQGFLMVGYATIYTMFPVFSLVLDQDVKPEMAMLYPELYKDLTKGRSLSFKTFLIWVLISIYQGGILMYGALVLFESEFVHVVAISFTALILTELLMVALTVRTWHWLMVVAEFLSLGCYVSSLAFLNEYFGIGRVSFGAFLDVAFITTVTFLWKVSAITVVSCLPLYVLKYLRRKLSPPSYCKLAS
Sequence of UniProt P25440 (P25440 whole entry, looked up): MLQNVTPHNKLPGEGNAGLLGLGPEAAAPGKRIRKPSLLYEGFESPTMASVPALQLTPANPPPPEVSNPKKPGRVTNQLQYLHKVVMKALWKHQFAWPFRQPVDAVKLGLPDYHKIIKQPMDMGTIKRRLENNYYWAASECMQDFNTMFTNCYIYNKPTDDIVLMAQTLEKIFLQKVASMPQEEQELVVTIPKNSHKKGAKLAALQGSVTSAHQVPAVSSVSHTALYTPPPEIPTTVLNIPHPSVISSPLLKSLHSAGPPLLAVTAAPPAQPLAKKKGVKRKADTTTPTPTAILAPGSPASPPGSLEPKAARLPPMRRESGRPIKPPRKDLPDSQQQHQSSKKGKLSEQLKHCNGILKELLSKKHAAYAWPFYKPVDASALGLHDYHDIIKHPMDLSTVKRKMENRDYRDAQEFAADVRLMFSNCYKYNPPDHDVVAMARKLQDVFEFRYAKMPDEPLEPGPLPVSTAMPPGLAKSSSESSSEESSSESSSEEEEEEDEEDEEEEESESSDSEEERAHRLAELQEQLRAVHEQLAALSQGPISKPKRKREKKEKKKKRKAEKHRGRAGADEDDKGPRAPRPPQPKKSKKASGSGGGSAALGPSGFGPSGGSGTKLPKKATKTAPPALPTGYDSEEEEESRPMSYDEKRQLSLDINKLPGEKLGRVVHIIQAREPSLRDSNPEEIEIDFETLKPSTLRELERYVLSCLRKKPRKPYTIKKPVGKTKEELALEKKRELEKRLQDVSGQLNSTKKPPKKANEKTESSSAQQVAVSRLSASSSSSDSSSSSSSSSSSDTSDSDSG
Sequence of UniProt P49589 (P49589 whole entry, looked up): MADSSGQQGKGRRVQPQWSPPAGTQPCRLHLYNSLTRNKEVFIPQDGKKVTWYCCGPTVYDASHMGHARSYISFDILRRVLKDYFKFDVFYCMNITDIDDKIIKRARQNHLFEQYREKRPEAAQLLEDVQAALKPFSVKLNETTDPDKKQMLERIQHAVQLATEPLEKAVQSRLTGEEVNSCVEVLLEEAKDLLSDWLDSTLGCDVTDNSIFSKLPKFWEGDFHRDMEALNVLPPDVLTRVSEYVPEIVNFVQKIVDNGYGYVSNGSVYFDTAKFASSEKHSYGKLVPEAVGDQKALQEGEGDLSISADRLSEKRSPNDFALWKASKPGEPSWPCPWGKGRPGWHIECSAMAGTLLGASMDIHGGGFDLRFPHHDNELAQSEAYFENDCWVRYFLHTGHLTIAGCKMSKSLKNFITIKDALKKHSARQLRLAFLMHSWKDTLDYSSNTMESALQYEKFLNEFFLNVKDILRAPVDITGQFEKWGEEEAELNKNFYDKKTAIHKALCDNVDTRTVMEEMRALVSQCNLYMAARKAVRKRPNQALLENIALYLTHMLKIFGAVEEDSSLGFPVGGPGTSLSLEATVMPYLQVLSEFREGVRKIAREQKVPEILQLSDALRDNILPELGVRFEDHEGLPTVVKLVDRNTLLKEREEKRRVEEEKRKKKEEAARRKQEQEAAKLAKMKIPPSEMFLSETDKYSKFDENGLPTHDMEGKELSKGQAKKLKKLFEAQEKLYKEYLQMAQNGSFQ
Sequence of UniProt Q8N4Q1 (Q8N4Q1 whole entry, looked up): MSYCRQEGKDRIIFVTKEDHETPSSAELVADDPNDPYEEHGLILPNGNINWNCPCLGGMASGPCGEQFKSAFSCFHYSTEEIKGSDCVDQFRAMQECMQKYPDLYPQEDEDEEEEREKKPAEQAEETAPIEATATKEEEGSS
Sequence of UniProt P30307 (P30307 whole entry, looked up): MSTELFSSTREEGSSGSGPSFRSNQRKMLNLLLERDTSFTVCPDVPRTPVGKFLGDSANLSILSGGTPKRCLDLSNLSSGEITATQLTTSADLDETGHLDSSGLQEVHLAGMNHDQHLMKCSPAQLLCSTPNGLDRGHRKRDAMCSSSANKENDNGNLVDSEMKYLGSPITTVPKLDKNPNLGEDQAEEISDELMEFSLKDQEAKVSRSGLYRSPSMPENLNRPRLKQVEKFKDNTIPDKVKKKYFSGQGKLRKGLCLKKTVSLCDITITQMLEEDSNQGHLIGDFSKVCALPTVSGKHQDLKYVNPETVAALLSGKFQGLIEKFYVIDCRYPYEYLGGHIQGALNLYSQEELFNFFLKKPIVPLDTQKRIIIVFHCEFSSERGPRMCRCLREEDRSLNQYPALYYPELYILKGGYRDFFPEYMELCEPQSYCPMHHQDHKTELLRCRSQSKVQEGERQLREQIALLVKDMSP
Sequence of UniProt Q9BYV8 (Q9BYV8 whole entry, looked up): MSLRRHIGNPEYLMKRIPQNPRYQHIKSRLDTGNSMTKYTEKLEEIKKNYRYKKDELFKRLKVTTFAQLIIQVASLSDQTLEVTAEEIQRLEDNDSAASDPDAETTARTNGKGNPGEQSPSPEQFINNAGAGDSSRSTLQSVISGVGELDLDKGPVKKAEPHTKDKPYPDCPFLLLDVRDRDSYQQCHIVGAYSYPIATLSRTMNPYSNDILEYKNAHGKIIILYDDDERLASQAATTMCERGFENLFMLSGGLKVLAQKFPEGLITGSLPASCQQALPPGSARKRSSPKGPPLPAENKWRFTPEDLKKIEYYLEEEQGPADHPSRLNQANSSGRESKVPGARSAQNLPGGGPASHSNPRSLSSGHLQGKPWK
Sequence of UniProt Q06187 (Q06187 whole entry, looked up): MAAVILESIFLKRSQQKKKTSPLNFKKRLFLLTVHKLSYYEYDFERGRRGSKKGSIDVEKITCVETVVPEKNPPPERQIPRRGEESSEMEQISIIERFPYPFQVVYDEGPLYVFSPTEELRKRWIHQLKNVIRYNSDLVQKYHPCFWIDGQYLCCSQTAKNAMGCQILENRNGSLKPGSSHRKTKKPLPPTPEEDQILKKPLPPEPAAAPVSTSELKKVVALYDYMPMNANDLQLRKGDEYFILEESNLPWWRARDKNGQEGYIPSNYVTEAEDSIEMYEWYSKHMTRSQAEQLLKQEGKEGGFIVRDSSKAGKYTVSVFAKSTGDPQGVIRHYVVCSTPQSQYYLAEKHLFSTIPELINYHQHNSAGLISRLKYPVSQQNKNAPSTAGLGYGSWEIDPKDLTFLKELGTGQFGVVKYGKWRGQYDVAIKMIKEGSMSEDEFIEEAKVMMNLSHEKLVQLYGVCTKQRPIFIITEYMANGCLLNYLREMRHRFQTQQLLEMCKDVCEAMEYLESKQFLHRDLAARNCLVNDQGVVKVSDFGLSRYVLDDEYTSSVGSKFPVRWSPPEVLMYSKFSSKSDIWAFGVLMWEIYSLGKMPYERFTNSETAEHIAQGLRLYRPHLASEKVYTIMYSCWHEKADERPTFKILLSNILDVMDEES
Sequence of UniProt Q6P4E1 (Q6P4E1 whole entry, looked up): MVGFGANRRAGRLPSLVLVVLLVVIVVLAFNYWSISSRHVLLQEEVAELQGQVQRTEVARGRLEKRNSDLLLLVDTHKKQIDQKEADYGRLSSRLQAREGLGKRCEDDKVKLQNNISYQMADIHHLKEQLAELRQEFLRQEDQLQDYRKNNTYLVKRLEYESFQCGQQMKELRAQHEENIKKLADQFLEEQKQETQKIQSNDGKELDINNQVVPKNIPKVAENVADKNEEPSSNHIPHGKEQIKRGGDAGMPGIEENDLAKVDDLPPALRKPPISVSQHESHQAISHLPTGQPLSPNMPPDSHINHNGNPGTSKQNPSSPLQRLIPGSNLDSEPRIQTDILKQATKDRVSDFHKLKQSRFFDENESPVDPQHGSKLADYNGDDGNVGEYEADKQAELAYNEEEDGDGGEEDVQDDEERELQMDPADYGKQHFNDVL
Sequence of UniProt P83916 (P83916 whole entry, looked up): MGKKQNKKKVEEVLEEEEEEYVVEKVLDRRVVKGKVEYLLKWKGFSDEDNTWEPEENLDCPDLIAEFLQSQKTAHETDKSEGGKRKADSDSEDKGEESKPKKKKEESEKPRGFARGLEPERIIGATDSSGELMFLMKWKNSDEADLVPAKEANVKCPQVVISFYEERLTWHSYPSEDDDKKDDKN

Target | log2 fold change [1] | log2 fold change (vorinostat) | log2 fold change (silmitasertib) | log2 fold change [2] | log2 fold change (entospletinib)
CARS isoform 3 (UniProt P49589) | 0.018 | -0.254 (active) | 0.018 | -0.049 | 0.008
CHCHD1 (UniProt Q96BP2) | 0.131 | 0.055 | -0.039 | -0.014 | -0.081
CHD9 (UniProt Q3L8U1) | -0.018 | -0.111 | 0.075 | -0.012 | 
ATF7IP2 (UniProt Q5U623) | 0.066 | 0.027 | 0.002 | -0.048 | 
BTK isoform 2 (UniProt Q06187) | 0.439 (active) | -0.322 (active) | 0.066 | 0.012 | 0.3
CELF2 isoform 3 (UniProt O95319) | 0.036 | -0.028 | -0.012 | -0.041 | 0.033
C16orf70 (UniProt Q9BSU1) | -0.013 | -0.382 (active) | 0.019 | -0.015 | -0.104
CANX (UniProt D6RHJ3) | 0.012 |  |  |  | 
BAHCC1 (UniProt Q9P281) | 0.009 | -0.082 | -0.086 | -0.158 | -0.069
CCNB1 (UniProt P14635) | 0.05 | -0.008 | -0.013 | -0.02 | -0.009
BRD2 isoform 2 (UniProt P25440) | 0.048 | 0.107 | 0.074 | 0.051 | 0.021
CDC25C (UniProt P30307) | -0.019 | -0.271 (active) | 0.009 | 0.026 | -0.01
CHCHD4 isoform 2 (UniProt Q8N4Q1) | 0.06 | 0.207 | -0.145 | -0.027 | 0.01
CASC4 (UniProt Q6P4E1) | -0.034 | 0.02 | 0.019 | 0.025 | -0.029
CEP41 (UniProt Q9BYV8) | 0.002 | -0.558 (active) | -0.026 | -0.152 | -0.017
ATP9B (UniProt O43861) | 0.013 | 0.012 | 0.005 | -0.045 | 0
CCNY (UniProt Q8ND76) | 0.076 | -0.822 (active) | -0.018 | -0.002 | -0.074
CARNMT1 (UniProt Q8N4J0) | 0.005 | 0.027 | 0.008 | -0.028 | -0.039
CCDC51 (UniProt Q96ER9) | 0.002 | 0.153 | 0.011 | 0.015 | -0.046
CBX1 (UniProt P83916) | 0.029 | 0.092 | -0.046 | -0.01 | -0.018
CDK8 (UniProt P49336) | -0.008 | -0.057 | 0.226 | -0.053 | 
CARD11 (UniProt Q9BXL7) | -0.113 | -0.406 (active) | 0.001 | 0.004 | -0.031
CDK16 isoform 2 (UniProt Q00536) | 0.006 | 0.055 | 0.446 (active) | 0.603 (active) | -0.05
BMS1 (UniProt Q14692) | 0.024 | -0.037 | 0.04 | 0.033 | 0.045
ATP6V0A2 (UniProt Q9Y487) | -0.033 | 0.127 | -0.016 | -0.021 | 0.012
ATM (UniProt Q13315) | 0.058 | -0.093 | 0.118 | -0.033 | 0.036
CAPNS1 (UniProt K7ES78) | -0.234 | -0.011 | -0.037 | 0.141 | 
C3orf33 (UniProt Q6P1S2) | -0.085 | -0.118 | -0.137 | 0.023 | 
